{
  "source": "PubChem BioAssay (Tox21)",
  "note": "Results filed as inconclusive are left out. Active and inactive are the calls of the source. Unless noted, the call rests on the fitted dose curve; in most records, active means well fitted curve in the direction sought with a large enough effect in the repeat runs; inconclusive means weak or mixed curves; inactive means flat fitted curve, though single readings scatter. On the % scale 0 is the no-effect control and ±100 the full control effect.",
  "data": [
    {"assay": "qHTS assay for small molecule disruptors of the mitochondrial membrane potential - cell viability (AID 720634; calls by dose curve;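 further: human HepG2 liver cancer cells; nearly all actives have a fitted effect of over 20% in size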)", "conditions": "HepG2 viability, ATP luminescence (CellTiter-Glo), 1 h; series mostly up to 83.2 µM; activity change, negative = cytotoxicity: at the top concentration", "in_short": "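Cells: HepG2, 2,000/well, attached overnight. Compound 1 hr, 37 C/5% CO2. +m-MPI dye, +CellTiter-Glo 30 min RT. Readout: luminescence (ATP).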", "values": [
      {"smiles": "CC1=CC[C@@]23C[C@@H]1C(C)(C)[C@@H]2CC[C@H]3C", "activity change, negative = cytotoxicity": "-6.51% (inactive)"},
      {"smiles": "Nc1nc2ccc(OC(F)(F)F)cc2s1", "activity change, negative = cytotoxicity": "-18% (inactive)"},
      {"smiles": "CC[C@H]1OC(=O)[C@H](C)[C@@H](O[C@H]2C[C@@](C)(OC)[C@@H](O)[C@H](C)O2)[C@H](C)[C@@H](O[C@@H]2O[C@H](C)C[C@H](N(C)C)[C@H]2O)[C@](C)(O)C[C@@H](C)CN(C)[C@H](C)[C@@H](O)[C@]1(C)O", "outcome": "inactive"},
      {"smiles": "C1=CCC2CC=CC2C1", "note": "(configuration not stated)", "activity change, negative = cytotoxicity": "6.02% (inactive)"},
      {"smiles": "CCCCCCCCCCCCCCCCCC(=O)OCC(CC)CCCC", "note": "(configuration not stated)", "activity change, negative = cytotoxicity": "7.77% (inactive)"},
      {"smiles": "O=P(O)(O)Oc1ccccc1", "activity change, negative = cytotoxicity": "9.64% (inactive)"},
      {"smiles": "Cc1cccc(C)c1NC(=O)c1cc(S(N)(=O)=O)c(Cl)cc1O", "activity change, negative = cytotoxicity": "-8.7% (inactive)"},
      {"smiles": "O=[N+]([O-])c1ccc2ncccc2c1", "activity change, negative = cytotoxicity": "-1.49% (inactive)"},
      {"smiles": "O=CNNC=O", "activity change, negative = cytotoxicity": "9.47% [at 95.3 µM] (inactive)"},
      {"smiles": "CNc1c2c(nn1C)CCCC2", "activity change, negative = cytotoxicity": "4.91% (inactive)"},
      {"smiles": "COc1ccc(-c2cc(C(F)F)nn2-c2ccc(S(N)(=O)=O)cc2)cc1F", "activity change, negative = cytotoxicity": "-7.05% (inactive)"}
    ]},
    {"assay": "qHTS assay to test for compound auto fluorescence at 590 nm (red) in HepG2 cells (AID 720674)", "conditions": "HepG2 autofluorescence, red 540/590 nm, 1 h; series mostly up to 91.3 µM; fluorescence, relative to Rose Bengal: at the top concentration", "in_short": "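Rose Bengal sodium served as the red fluorophore standard. HepG2 monolayers (overnight attachment, MEM with 10% FBS) were exposed to test compounds for 1 hr at 37 C and read at Ex 540/Em 590 nm.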", "values": [
      {"smiles": "C=C(C)C(=O)OCCC(F)(F)C(F)(F)C(F)(F)C(F)(F)C(F)(F)C(F)(F)F", "fluorescence, relative to Rose Bengal": "-0.135% (inactive)"},
      {"smiles": "CC1CCc2nccnc21", "note": "(configuration not stated)", "fluorescence, relative to Rose Bengal": "-0.035% (inactive)"},
      {"smiles": "O=C(C(=O)c1ccco1)c1ccco1", "fluorescence, relative to Rose Bengal": "0.0791% (inactive)"},
      {"smiles": "CC1C(C)(C)C2=C(C(=O)CCC2)C1(C)C", "note": "(configuration not stated)", "fluorescence, relative to Rose Bengal": "0.201% (inactive)"},
      {"smiles": "Cc1cccc2sc(N)nc12", "fluorescence, relative to Rose Bengal": "0.0506% [at 95.7 µM] (inactive)"},
      {"smiles": "O=c1[nH][nH]c(=O)c2cc([N+](=O)[O-])ccc12", "fluorescence, relative to Rose Bengal": "-0.117% [at 95.7 µM] (inactive)"},
      {"smiles": "O=NN(CCCl)C(=O)NCCCl", "fluorescence, relative to Rose Bengal": "0.196% [at 46 µM] (inactive)"},
      {"smiles": "O=S(=O)(O)CO", "fluorescence, relative to Rose Bengal": "-0.185% (inactive)"},
      {"smiles": "Nc1ccc(S(=O)(=O)NCc2ccccc2)cc1", "fluorescence, relative to Rose Bengal": "-0.0903% [at 46 µM] (inactive)"},
      {"smiles": "O=c1[nH]c2cc(C(F)(F)F)c(N3CCOCC3)cc2n(CP(=O)(O)O)c1=O", "fluorescence, relative to Rose Bengal": "-0.233% [at 46 µM] (inactive)"},
      {"smiles": "CC(O)Cn1cnc2c1c(=O)n(C)c(=O)n2C", "note": "(configuration not stated)", "fluorescence, relative to Rose Bengal": "-0.388% [at 18.6 µM] (inactive)"},
      {"smiles": "O=C(O)CN1C(=O)c2cccc3cccc(c23)C1=O", "fluorescence, relative to Rose Bengal": "0.537% [at 46 µM] (inactive)"},
      {"smiles": "CC(C)COC(=O)COc1cc(Cl)c(Cl)cc1Cl", "fluorescence, relative to Rose Bengal": "-0.0857% (inactive)"},
      {"smiles": "C[C@H](CS)C(=O)N1CCC[C@H]1C(=O)O", "fluorescence, relative to Rose Bengal": "0.0877% [at 46 µM] (inactive)"},
      {"smiles": "CC(=O)OC(C)C[N+](C)(C)C", "note": "(configuration not stated)", "fluorescence, relative to Rose Bengal": "0.553% [at 18.6 µM] (inactive)"},
      {"smiles": "CSSc1ccoc1C", "fluorescence, relative to Rose Bengal": "-0.0176% (inactive)"},
      {"smiles": "CC(C)(C)S", "fluorescence, relative to Rose Bengal": "0.0454% [at 95.7 µM] (inactive)"},
      {"smiles": "BrC(Br)C(Br)Br", "fluorescence, relative to Rose Bengal": "0.0995% (inactive)"},
      {"smiles": "CC[C@H]1OC(=O)[C@H](C)[C@@H](O[C@H]2C[C@@](C)(OC)[C@@H](O)[C@H](C)O2)[C@H](C)[C@@H](O[C@@H]2O[C@H](C)C[C@H](N(C)C)[C@H]2O)[C@](C)(O)C[C@@H](C)CN(C)[C@H](C)[C@@H](O)[C@]1(C)O", "outcome": "inactive"},
      {"smiles": "C1=CCC2CC=CC2C1", "note": "(configuration not stated)", "fluorescence, relative to Rose Bengal": "-0.208% (inactive)"},
      {"smiles": "CCCCCCCCCCCCCCCCCC(=O)OCC(CC)CCCC", "note": "(configuration not stated)", "fluorescence, relative to Rose Bengal": "0.228% (inactive)"},
      {"smiles": "O=P(O)(O)Oc1ccccc1", "fluorescence, relative to Rose Bengal": "0.0379% (inactive)"},
      {"smiles": "Cc1cccc(C)c1NC(=O)c1cc(S(N)(=O)=O)c(Cl)cc1O", "fluorescence, relative to Rose Bengal": "-0.583% [at 46 µM] (inactive)"},
      {"smiles": "O=[N+]([O-])c1ccc2ncccc2c1", "fluorescence, relative to Rose Bengal": "0.139% (inactive)"},
      {"smiles": "O=CNNC=O", "fluorescence, relative to Rose Bengal": "-0.114% [at 95.7 µM] (inactive)"},
      {"smiles": "CNc1c2c(nn1C)CCCC2", "fluorescence, relative to Rose Bengal": "-0.0408% [at 46 µM] (inactive)"}
    ]}
  ]
}
